The text below walks through data of PubChem BioAssay (Tox21).

Unmarked numbers belong to inactive results. Records with an inconclusive call do not appear. The source made the active and inactive calls. Unless noted, calls follow the shape of the dose curve; as a rule, active = well fitted curve in the direction sought with a large enough effect in the repeat runs; inconclusive = weak or mixed curves; inactive = no such curve, though single readings can be large; an effect the other way counts as inactive or inconclusive.

Assay [1] has as its target Thyrotropin-releasing hormone receptor (Homo sapiens) (UniProt P34981). Nature of the assay: qHTS assay to identify small molecule agonists of the thyrotropin-releasing hormone receptor (TRHR) signaling pathway (AID 1346891; calls by dose curve;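 also: HEK293 cells expressing TRHR with calcium dye readout; series mostly up to about 58 µM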). Put shortly: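 In 1536-format, 1500 TRHR-Hek293 cells per well grew 18 h, took up calcium dye for 2 h at 37 °C, received compound, and were read kinetically; 15-point titrations, triplicates.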
A general note: In qHTS, concentration-response curves come from the screen itself.

A short description of assay [2]: Human pregnane X receptor (PXR) small molecule agonists, qHTS cell viability counter screen (AID 1346977). Also: nearly all actives have a fitted effect of over 50% in size. Also: potency is read from the fitted curve at half-maximal effect. A digest of the protocol:
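Readout is CellTiter-Fluor fluorescence from PXR-Luc HepG2 cells. Plated cells rested 5hr, then were treated with compounds for 24hr at 37C and 5% CO2, with reagent present during the last hour.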

Assay [3] can be described thus: Caspase-3/7 induction in CHO-K1 cells by small molecules, qHTS assay (AID 1346980). Also: nearly all actives have a fitted effect of over 15% in size. Put shortly: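 Luminescent Caspase-Glo 3/7 read (30min, room temperature) quantified apoptosis induction. Cells were wild-type CHO-K1, treated with compound for 17hr at 37 C and 5% CO2.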
Assay [4] can be described thus: Caspase-3/7 induction in HepG2 cells by small molecules, qHTS cell viability counter screen (AID 1346981). Also: nearly all actives have a fitted effect of over 30% in size. Also: potency is read from the fitted curve at half-maximal effect. A digest of the protocol: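 In this quantitative HTS counter screen, compounds delivered in DMSO were left on unmodified HepG2 cells for 16 hr at 37 C. Viability was then determined fluorometrically with CellTiter-Fluor, in parallel with caspase-3/7 induction in the same wells.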

Assay [5] deals with Nuclear receptor subfamily 1 group I member 2 (Homo sapiens) (UniProt O75469). The assay is described as follows: Human pregnane X receptor (PXR) small molecule agonists, qHTS assay (AID 1346982). Also: nearly all actives have a fitted effect of over 35% in size. Also: potency is read from the fitted curve at half-maximal effect. Put shortly: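 Reporter HepG2 cells expressing PXR-Luc are cultured in charcoal-stripped FBS (5%), treated with compounds for 24 hr at 37 C, and assayed by ONE-Glo luminescence after 30 min at room temperature.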
Chain of Nuclear receptor subfamily 1 group I member 2 (Homo sapiens) (O75469 whole entry, looked up): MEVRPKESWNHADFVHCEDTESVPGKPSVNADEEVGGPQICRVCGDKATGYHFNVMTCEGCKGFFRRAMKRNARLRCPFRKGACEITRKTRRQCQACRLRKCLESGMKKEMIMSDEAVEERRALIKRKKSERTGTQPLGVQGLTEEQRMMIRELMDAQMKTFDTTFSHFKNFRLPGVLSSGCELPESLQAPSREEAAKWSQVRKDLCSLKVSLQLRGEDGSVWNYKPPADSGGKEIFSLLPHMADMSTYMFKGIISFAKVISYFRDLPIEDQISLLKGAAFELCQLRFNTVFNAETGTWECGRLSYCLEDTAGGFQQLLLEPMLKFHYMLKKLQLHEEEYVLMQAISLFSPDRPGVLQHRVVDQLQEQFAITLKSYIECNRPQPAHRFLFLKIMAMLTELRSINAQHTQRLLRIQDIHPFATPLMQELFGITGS

For assay [6], the target named is Acetylcholinesterase (Homo sapiens) (UniProt P22303). The assay is described as follows: Acetylcholinesterase (AChE) small molecule antagonists: colormetric cell-based qHTS assay (AID 1347395; calls by dose curve; also: nearly all actives have a fitted effect of over 30% in size). Put shortly: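 Neuroblastoma line SH-SY5Y supplied the enzyme; cells were preincubated with compound for 30 min at 37 C and 5% CO2. Acetylthiocholine with DTNB was then added for 90 min at 37 C, and thiocholine was measured by colour.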
Chain of Acetylcholinesterase (Homo sapiens) (P22303 whole entry, looked up): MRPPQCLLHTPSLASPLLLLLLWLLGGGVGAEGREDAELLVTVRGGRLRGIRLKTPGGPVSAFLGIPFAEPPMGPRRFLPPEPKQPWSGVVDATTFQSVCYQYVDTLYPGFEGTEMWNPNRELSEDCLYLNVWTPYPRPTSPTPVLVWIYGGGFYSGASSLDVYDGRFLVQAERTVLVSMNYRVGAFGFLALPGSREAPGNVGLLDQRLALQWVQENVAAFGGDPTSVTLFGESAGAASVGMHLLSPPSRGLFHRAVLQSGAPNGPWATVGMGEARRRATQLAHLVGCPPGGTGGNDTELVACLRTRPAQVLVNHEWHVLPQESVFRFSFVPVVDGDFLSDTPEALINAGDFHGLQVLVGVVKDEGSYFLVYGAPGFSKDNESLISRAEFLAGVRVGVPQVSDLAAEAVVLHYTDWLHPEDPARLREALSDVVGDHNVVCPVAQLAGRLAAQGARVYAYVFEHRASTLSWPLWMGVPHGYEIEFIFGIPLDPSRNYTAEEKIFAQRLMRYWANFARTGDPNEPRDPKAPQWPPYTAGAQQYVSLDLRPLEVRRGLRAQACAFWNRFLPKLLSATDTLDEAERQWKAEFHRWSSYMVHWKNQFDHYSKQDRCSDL

Assay [7] shares this target. The assay is described as follows: Acetylcholinesterase (AChE) small molecule antagonists: enzyme-based qHTS assay (AID 1347397; calls by dose curve; also: nearly all actives have a fitted effect of over 55% in size). The conditions noted are these: Potency: AChE enzyme activity inhibition. Put shortly: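 Colorimetric DTNB readout of acetylthiocholine hydrolysis, 10 min at room temperature, after 30 min room-temperature exposure of 50 mU/mL recombinant human enzyme to compound; DMSO vehicle control.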

The target is the same in assay [8]. The assay is described as follows: Acetylcholinesterase (AChE) small molecule antagonists: fluorescence cell-based qHTS assay (AID 1347398; calls by dose curve; also: nearly all actives have a fitted effect of over 50% in size). To be noted: Potency: AChE activity. Put shortly: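 Cellular AChE activity read as thiocholine from acetylthiocholine hydrolysis, detected by Thiolite Green fluorescence at 490/520 nm after 40 min at room temperature. Compounds were pre-incubated 30 min at 37 C on adherent SH-SY5Y cells.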

The target is the same in assay [9]. The assay is described as follows: Acetylcholinesterase (AChE) small molecule antagonists: enzyme-based qHTS assay with human liver microsomes (AID 1347399; calls by dose curve; also: nearly all actives have a fitted effect of over 60% in size). To be noted: Potency: qHTS inhibition. Put shortly: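 Recombinant human AChE (50 mU/mL in the enzyme mix) and human liver microsomes (0.25 mg/mL final) were preincubated with compound and NADPH (0.25 mg/mL final) for 30 min at 37 C. Acetylthiocholine/DTNB was then added; thiocholine was read colorimetrically after 10 min at room temperature.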

Assay [10] concerns the target Cytochrome P450 2C9 (Homo sapiens) (UniProt P11712). The assay is described as follows: Cytochrome P450 Family 2 Subfamily C Member 9 (CYP2C9) small molecule antagonists: luciferase reporter qHTS assay (AID 1671198). Also: nearly all actives have a fitted effect of over 50% in size. Also: potency is read from the fitted curve at half-maximal effect. Put shortly:
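Enzyme-substrate mix preincubated with compound 10 min at room temperature; reaction started with NADPH regeneration solution, 1 h 37C. Luminescent luciferin product read after 20 min detection reagent.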
For orientation: In a reporter assay the amount or activity of a reporter protein is the signal.

Assay [11] has as its target Cytochrome P450 1A2 (Homo sapiens) (UniProt P05177). The assay is described as follows: Cytochrome P450 Family 1 Subfamily A Member 2 (CYP1A2) small molecule antagonists: luciferase reporter qHTS assay (AID 1671199). Also: nearly all actives have a fitted effect of over 50% in size. Also: potency is read from the fitted curve at half-maximal effect. Put shortly:
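Steps: enzyme-substrate mix dispensed; test compounds and furafylline control pinned in; 10 min room temperature; NADPH regeneration solution added, 1 h; reaction stopped with luciferin detection reagent; luminescence read after 20 min.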

Assay [12] deals with Voltage-gated inwardly rectifying potassium channel KCNH2 (Homo sapiens) (UniProt Q12809). Nature of the assay: Human Ether-a-go-go-Related Gene (hERG) channel small molecule antagonists: fluorescence cell-based qHTS assay (AID 1671200). Put shortly:
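Measured: Tl+ flux via fluorescence (480/540 nm) in hERG-expressing U2OS cells after 1 h dye loading at room temperature.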
A general note: hERG is a cardiac potassium channel; its block is linked to QT prolongation.

Assay [13] deals with Cytochrome P450 3A4 (Homo sapiens) (UniProt P08684). Nature of the assay: Cytochrome P450 Family 3 Subfamily A Member 4 (CYP3A4) small molecule antagonists: luciferase reporter qHTS assay (AID 1671201). Also: nearly all actives have a fitted effect of over 50% in size. Also: potency is read from the fitted curve at half-maximal effect. A digest of the protocol: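 Setup: enzyme-substrate mix, compound pin transfer, 10 min RT. Reaction: NADPH regeneration solution, 1 h RT. Readout: detection reagent stops turnover, luminescence measured after 20 min, expressed in relative luminescence units.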
Chain of Cytochrome P450 3A4 (Homo sapiens) (P08684 whole entry, looked up): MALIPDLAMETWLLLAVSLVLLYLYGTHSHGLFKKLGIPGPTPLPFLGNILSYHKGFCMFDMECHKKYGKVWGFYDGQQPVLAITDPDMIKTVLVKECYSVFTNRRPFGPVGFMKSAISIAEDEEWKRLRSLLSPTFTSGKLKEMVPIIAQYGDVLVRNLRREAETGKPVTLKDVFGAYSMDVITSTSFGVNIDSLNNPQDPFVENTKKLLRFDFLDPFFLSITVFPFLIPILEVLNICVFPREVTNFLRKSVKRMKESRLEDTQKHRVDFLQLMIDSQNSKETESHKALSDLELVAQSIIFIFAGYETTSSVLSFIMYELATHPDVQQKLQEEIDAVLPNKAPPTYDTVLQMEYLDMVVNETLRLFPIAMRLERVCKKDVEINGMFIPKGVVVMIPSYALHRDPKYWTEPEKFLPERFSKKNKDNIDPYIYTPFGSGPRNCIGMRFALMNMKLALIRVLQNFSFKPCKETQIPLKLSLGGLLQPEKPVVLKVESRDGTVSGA

The target of assay [14] is Cytochrome P450 2D6 (Homo sapiens) (UniProt P10635). Nature of the assay: Cytochrome P450 Family 2 Subfamily D Member 6 (CYP2D6) small molecule antagonists: luciferase reporter qHTS assay (AID 1671196). Also: nearly all actives have a fitted effect of over 50% in size. Also: potency is read from the fitted curve at half-maximal effect. Put shortly:
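Test chemicals meet CYP2D6 plus proluciferin substrate (10 min, RT); NADPH regenerating solution then drives turnover for 1 h. Detection reagent halts the reaction; luminescence measured after 20 min.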

The target in assay [15] is Cytochrome P450 2C19 (Homo sapiens) (UniProt P33261). The assay is described as follows: Cytochrome P450 Family 2 Subfamily C Member 19 (CYP2C19) small molecule antagonists: luciferase reporter qHTS assay (AID 1671197). Also: nearly all actives have a fitted effect of over 65% in size. Also: potency is read from the fitted curve at half-maximal effect. Put shortly:
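P450-Glo CYP2C19 screening system; proluciferin substrate; DMSO compound stocks; 10 min RT preincubation; NADPH regeneration, 1 h at 37C; luciferin detection reagent, 20 min RT; luminescence as RLU.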

The nature of assay [16]: Caspase-3/7 induction in HepG2 cells by small molecules, qHTS assay (AID 1346978). Also: nearly all actives have a fitted effect of over 15% in size. A digest of the protocol: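 Caspase-3/7 induction was measured by Caspase-Glo 3/7 luminescence (30 min, room temperature) after a 17 hr compound exposure of wild-type HepG2 cells seeded at 2,000 per well and pre-incubated 5 hr.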
Assay [17] is described as follows: Caspase-3/7 induction in CHO-K1 cells by small molecules, qHTS cell viability counter screen (AID 1346979). Also: nearly all actives have a fitted effect of over 35% in size. Put shortly:
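To flag cytotoxic compounds, treated CHO-K1 wild-type cells were given CellTiter-Fluor at 16hr and read fluorescently after 1hr at 37C; the caspase-3/7 luminescence was measured in these same wells.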

Chain of Cytochrome P450 2C9 (Homo sapiens) (P11712 whole entry, looked up): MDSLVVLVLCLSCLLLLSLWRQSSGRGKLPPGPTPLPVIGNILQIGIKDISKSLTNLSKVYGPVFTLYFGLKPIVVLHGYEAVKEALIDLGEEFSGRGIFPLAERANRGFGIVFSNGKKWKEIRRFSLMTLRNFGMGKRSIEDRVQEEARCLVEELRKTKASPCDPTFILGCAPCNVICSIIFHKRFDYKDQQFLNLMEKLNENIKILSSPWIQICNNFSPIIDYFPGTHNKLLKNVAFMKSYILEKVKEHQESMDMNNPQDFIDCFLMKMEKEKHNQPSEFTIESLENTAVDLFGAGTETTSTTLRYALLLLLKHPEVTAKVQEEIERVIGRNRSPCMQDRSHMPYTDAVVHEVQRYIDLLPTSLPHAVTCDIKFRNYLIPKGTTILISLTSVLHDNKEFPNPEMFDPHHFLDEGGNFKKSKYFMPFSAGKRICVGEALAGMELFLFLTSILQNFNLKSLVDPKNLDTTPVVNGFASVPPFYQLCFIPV
Chain of Cytochrome P450 2C19 (Homo sapiens) (P33261 whole entry, looked up): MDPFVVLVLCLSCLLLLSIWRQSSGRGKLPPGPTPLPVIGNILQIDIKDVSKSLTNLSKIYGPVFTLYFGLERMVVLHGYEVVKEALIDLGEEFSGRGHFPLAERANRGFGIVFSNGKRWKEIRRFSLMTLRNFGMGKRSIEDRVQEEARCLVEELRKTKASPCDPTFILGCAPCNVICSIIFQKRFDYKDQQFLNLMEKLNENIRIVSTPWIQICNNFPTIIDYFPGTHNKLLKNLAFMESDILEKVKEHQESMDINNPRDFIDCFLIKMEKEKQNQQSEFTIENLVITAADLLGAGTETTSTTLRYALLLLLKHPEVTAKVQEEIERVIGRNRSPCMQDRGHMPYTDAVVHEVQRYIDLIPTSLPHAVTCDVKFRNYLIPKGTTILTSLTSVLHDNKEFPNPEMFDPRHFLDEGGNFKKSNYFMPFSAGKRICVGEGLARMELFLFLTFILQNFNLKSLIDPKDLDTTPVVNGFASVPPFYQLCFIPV
Chain of Thyrotropin-releasing hormone receptor (Homo sapiens) (P34981 whole entry, looked up): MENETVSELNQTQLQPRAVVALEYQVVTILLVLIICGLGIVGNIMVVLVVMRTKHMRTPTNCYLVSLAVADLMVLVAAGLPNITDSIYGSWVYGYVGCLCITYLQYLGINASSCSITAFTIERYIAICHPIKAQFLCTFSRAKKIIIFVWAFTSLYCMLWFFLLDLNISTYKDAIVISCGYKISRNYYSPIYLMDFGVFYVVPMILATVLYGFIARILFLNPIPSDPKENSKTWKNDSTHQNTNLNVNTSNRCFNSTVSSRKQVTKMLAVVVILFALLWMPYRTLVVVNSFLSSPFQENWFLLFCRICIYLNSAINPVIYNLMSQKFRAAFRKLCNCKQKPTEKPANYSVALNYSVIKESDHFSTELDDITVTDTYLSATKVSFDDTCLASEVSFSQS
Chain of Voltage-gated inwardly rectifying potassium channel KCNH2 (Homo sapiens) (Q12809 whole entry, looked up): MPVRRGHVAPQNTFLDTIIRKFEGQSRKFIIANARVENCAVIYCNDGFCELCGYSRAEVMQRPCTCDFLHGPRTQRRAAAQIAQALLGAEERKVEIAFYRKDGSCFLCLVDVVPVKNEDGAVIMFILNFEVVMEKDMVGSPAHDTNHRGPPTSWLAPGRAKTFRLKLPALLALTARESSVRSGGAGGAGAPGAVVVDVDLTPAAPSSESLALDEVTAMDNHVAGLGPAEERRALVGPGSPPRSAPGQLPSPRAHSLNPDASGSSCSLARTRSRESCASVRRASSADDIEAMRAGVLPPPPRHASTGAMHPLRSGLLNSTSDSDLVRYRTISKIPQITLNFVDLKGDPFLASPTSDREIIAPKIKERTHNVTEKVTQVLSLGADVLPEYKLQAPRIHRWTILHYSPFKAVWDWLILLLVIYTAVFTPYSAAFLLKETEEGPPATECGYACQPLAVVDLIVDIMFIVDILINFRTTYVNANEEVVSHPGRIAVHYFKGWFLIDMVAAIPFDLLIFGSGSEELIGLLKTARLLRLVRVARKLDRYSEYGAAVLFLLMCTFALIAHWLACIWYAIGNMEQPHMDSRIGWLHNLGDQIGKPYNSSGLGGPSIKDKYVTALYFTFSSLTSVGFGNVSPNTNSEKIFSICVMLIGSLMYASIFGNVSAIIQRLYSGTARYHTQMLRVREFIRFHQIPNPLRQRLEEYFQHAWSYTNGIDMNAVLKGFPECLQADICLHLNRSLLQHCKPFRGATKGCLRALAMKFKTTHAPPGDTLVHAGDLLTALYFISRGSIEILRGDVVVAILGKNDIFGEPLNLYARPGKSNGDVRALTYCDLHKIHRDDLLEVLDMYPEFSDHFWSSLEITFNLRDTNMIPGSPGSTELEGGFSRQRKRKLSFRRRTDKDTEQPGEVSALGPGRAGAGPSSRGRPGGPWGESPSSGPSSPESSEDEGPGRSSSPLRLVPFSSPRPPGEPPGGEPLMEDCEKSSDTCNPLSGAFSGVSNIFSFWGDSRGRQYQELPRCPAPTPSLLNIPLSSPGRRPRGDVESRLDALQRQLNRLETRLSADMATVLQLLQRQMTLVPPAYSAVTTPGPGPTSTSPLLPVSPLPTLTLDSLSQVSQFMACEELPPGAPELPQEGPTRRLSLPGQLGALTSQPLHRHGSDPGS
Chain of Cytochrome P450 1A2 (Homo sapiens) (P05177 whole entry, looked up): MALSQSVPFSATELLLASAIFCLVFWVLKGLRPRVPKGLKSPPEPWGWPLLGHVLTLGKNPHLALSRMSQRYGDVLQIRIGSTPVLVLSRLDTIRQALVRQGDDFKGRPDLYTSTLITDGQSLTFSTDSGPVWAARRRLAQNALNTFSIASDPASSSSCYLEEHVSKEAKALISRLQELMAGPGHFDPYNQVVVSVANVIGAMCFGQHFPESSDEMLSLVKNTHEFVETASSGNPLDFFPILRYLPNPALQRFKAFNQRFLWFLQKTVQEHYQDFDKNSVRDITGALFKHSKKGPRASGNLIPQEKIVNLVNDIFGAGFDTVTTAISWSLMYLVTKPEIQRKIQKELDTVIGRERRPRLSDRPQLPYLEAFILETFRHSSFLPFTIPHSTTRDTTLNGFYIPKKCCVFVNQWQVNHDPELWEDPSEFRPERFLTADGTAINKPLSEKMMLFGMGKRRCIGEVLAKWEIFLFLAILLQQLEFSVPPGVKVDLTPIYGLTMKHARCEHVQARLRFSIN

Regarding `C/C(=C\c1ccccc1)[N+](=O)[O-]`, the Potency entry in [1], in assay [3], in assay [6], in assay [7], in assay [8] and in assay [9] was “inactive” each time. Further, in assay [12], the Potency result is “inactive”. Moreover, the Potency in [2] is 43.3 µM (active); in assay [4] it was 68.6 µM (active); in assay [5], 24.3 µM (active); in assay [10], 35.6 µM (active); in assay [11] it was 35.6 µM (active); in assay [13], 44.8 µM (active).
On to `Nc1nc(=S)[nH][nH]1`, for which the Potency entry in [1], in [2], in [3], in [4], in [5] and in assay [6] was “inactive” throughout. Moreover, the Potency entry in assay [7], in [9], in assay [12] and in assay [13] was “inactive” in each case. For the same compound, the Potency was 44.8 µM (active) in assay [14], 25.2 µM (active) in assay [15] and 31.7 µM (active) in [10].
Regarding `CCCCCCCCCCOC(=O)c1ccccc1C(=O)OCCCCCCCCCC`, the Potency entry in assay [1], in assay [2], in [16], in assay [4], in assay [5] and in assay [6] was “inactive” in each case. Further, the Potency entry in [7], in assay [8], in [14], in assay [15], in assay [10] and in assay [11] was “inactive” throughout. For the same compound, in [13], the Potency entry is “inactive”.
As to `ClP(Cl)(Cl)(Cl)Cl`, the Potency result in assay [1], in [2], in assay [16], in assay [4], in [5] and in assay [6] was “inactive” each time. For the same compound, the Potency entry in assay [7], in [8], in assay [9], in assay [14], in assay [10] and in [11] was “inactive” each time. Moreover, in assay [12], the Potency result was “inactive”.
As for `O=C(CBr)OCc1ccccc1`, the Potency entry in assay [1], in assay [2], in [17], in assay [3], in assay [4] and in assay [5] was “inactive” each time. Also, the Potency result in assay [6], in assay [7], in assay [8], in assay [14], in [11] and in assay [12] was “inactive” in each case. Besides, in [13], the Potency entry was “inactive”. In assay [10], the Potency was 35.6 µM (active).
As for `CCCC(=O)Cl`, the Potency result in assay [1], in [2], in assay [17], in assay [4], in assay [5] and in assay [6] was “inactive” each time. The Potency result in [7], in assay [8], in [9], in assay [14], in assay [15] and in assay [10] was “inactive” in each case. Further, the Potency entry in assay [12] and in [13] was “inactive” each time.
With `C=CC(=O)OCC(C)C`, the Potency result in [1], in [2], in assay [17], in [3], in [6] and in [7] was “inactive” throughout. For the same compound, the Potency result in assay [8], in assay [9], in assay [14], in [15], in assay [10] and in [12] was “inactive” throughout. For the same compound, in assay [13], the Potency entry was “inactive”. For the same compound, in [5], the Potency was 48.2 µM (active).
As to `Cc1ccc2ccccc2c1`, the Potency entry in assay [1], in assay [2], in [3], in [4], in assay [5] and in assay [6] was “inactive” each time. For the same compound, the Potency entry in [7], in assay [8], in [14], in [15], in [10] and in assay [12] was “inactive” in each case. Also, the Potency entry in [13] was “inactive”.
